Screens: PubChem BioAssay, National Center for Advancing Translational Sciences (NCATS)
Pf growth 48h – Primary qHTS for delayed death inhibitors of the malarial parasite plastid, 48 hour incubation; AID 504832, 2011; P. falciparum luciferase growth in erythrocytes, 48 h; Potency, µM (highest dose often 28.7 µM), for the others: at the top dose activity change, negative = inhibition, hits mostly inhibitors; hit rate 5.9% among 310,000; active = well fitted inhibition curve with a large enough effect; inconclusive = small, poorly fitted or top-dose-only effect, or another doubt; inactive = no such curve, though single readings can be large or run the other way; note: potency is the fitted concentration of half-maximal effect; % is set by controls: 0 for no effect and ±100 for the full control effect
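Firefly luciferase activity from engineered P. falciparum reports growth; inhibitors lower the luminescent signal. Cultures contained 2% hematocrit erythrocytes at 0.1% final parasitemia.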
Shiga toxin inh – A qHTS for Small Molecule Inhibitors of Shiga Toxin; AID 2315, 2010; Vero cells, Shiga toxin protein synthesis inhibition reporter; inhibition, % at 38.7 µM; hit rate 9.2% among 290,000; in the data active = inhibition mostly above about 28%, no sharp cut-off; inactive = mostly below about 43%; note: 0% is about no effect
NS1 inh – qHTS Assay for Inhibitors of Influenza NS1 Protein Function. Potency, µM (doses to about 46.1 µM), for inactives: top-dose activity, positive = more growth. hit rate 0.4% among 270,000; note: potency is the fitted concentration of half-maximal effect; actives are rising curves; nearly all actives have a fitted effect of over 50% in size
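Growth recovery, yeast-based: influenza A NS1 expressed in S. cerevisiae causes slow growth, and suppressors are detected by OD600. The parent strain without NS1 is used as positive control.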
Cycloheximide cs – Cycloheximide Counterscreen for Small Molecule Inhibitors of Shiga Toxin | cell reporter, cycloheximide protein synthesis inhibition counterscreen | max response, % | hit rate 12% among 300,000; in the data active = max response mostly above about 13%, no sharp cut-off; inactive = mostly below about 14%; note: read at 38.3 µM for the half of the compounds with a filed dose; 0% is about no effect
Pf growth 96h – Primary qHTS for delayed death inhibitors of the malarial parasite plastid, 96 hour incubation; P. falciparum luciferase reporter growth, 96 h; Potency, µM (highest dose often 28.7 µM), for inactives: at the highest dose activity change, negative = inhibition, most hits filed as inhibitors; hit rate 6.9% among 320,000; AID 504834, 2011; active = well fitted inhibition curve with a large enough effect; inconclusive = small, poorly fitted or top-dose-only effect, or another doubt; inactive = no such curve, though single readings can be large or run the other way; note: potency is the fitted concentration of half-maximal effect; % is set by controls: 0 for no effect and ±100 for the full control effect
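Erythrocytes infected with luciferase-expressing P. falciparum were dispensed at 2% hematocrit and 0.05% parasitemia (final), then incubated with compounds 96 hours at 37 C in 5% CO2. Luminescence after detection reagent addition reported growth.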
Flu NS1 inh – Assay for Inhibitors of Influenza NS1 Protein Function: Hit Validation; 1,400 tested, under 10 active; shares compounds with NS1 inh; activity change, negative = inhibition, % at 32.9 µM; influenza NS1 function cell assay, 15-point titration; note: 0% is about no effect
Flu PR8 replic – Assay for Inhibitors of Influenza NS1 Protein Function: Influenza virus replication assay in MDCK cells infected with virus A/PR/8/34; shares compounds with NS1 inh; MDCK infected influenza A/PR/8/34, virus titer TCID50; hits give low values; virus titer (log TCID50), log10 TCID50 at 5 µM; hit rate 30% among 95; AID 504647, 2011; call rule not given here
* = called active by the depositor; i = inactive; ? = inconclusive; / = not tested or not shown; [ ] = another dose, or the depositor's remark. This is a sample that favours compounds with a hit; in the whole collection about 21% have one here. Unless noted, calls come from the whole dose curve.

SMILES | Pf growth 48h | Shiga toxin inh | NS1 inh | Cycloheximide cs | Pf growth 96h | Flu NS1 inh | others
CC(=O)c1cc(-c2ccccc2)n(CC(=O)Nc2cccc(C)c2)c1C | ? | 21.7 | 12.1% | -3.8 | -23.4% | /
CCOC(=O)c1cc2c(C)n(-c3ccc(OCC)cc3)c(C)c2cc(C(=O)OCC)c1=O | ? | -12.9 | 5.9% | -7.0 | ? | /
Cc1ccccc1-c1nn(-c2ccc(F)cc2F)cc1CNCC(C)O (configuration not stated) | ? | -7.6 | 1.5% | -3.4 | -60.4% | /
CSc1nsc(SCC(=O)N2CCc3ccccc32)n1 | ? | 21.5 | 3.0% | 6.6 | 0.1% | /
OCc1ccnc2c(O)cccc12 | 2.33µM* | 21.4 | 8.91µM* | 3.7 | ? | -35.7
COc1cc(/C=N/n2c(-c3cc(C)[nH]n3)n[nH]c2=S)cc(OC)c1O | -7.4% | -3.3 | 4.0% | -0.7 | -8.8% | /
O=C(Nc1ccc2c(c1)OCCO2)c1c[nH]c(=O)n(-c2ccc(F)c(Cl)c2)c1=O | 2.4% | -5.1 | 13.0% | -4.4 | 1.5% | /
COc1cccc(NC(=O)C(Sc2nnc(Nc3ccccc3C)s2)c2ccccc2)c1 (configuration not stated) | ? | 8.0 | 5.01µM* | -12.3 | 6.57µM* | -2.1
COc1ccc(CCN(Cc2nc3ccccc3c(=O)[nH]2)C(=O)c2ccco2)cc1OC | ? | -13.2 | 8.91µM* | 4.3 | 124.7% | 11.0
COC(=O)C1=C(C)NC2=C(C(=O)CCC2)C1c1cn(Cc2ccc(Cl)cc2Cl)nc1-c1ccccc1 (configuration not stated) | 2.62µM* | -2.0 | 12.6µM* | 10.9 | 1.85µM* | 12.9
O=C(NCc1ccc(C(F)(F)F)cc1)C12CN(Cc3ccccc3)CC1C(c1cccc([N+](=O)[O-])c1)=NO2 (configuration not stated) | 9.28µM* | 13.0 | 12.6µM* | 12.4 | 9.28µM* | 7.6
COc1cc(/C=N/NC(=O)c2ccc(CN3C(=O)c4cccc5cccc3c45)cc2)cc(OC)c1O | 8.28µM* | -2.3 | 12.6µM* | -0.2 | ? | 17.5
CSc1ccc2[nH]c(=O)cc(C)c2c1 | -4.6% | 28.2 | -0.1% | 1.2 | -16.4% | /
FC(F)(F)c1cc(-c2ccccc2)nc2ncnn12 | ? | -1.0 | 2.6% | -1.9 | 25.1% | /
N#CC1=C(N)OC2=C(CC/C2=C\c2ccccc2)C1c1ccccc1 (configuration not stated) | ? | 20.0 | 0.891µM* | 22.0 | 104.2% | ?
N#C/C(=C/c1ccc(N2CCCCC2)o1)C(=O)Nc1ccc2ccccc2c1 | ? | 87.6* | 11.2µM* | 39.8* | ? | 1.5
CCOC(=O)N1CCN(c2c(NCCCN(CC)Cc3ccccc3)c(=O)c2=O)CC1 | ? | -15.2 | 1µM* | 3.5 | ? | -12.3
CN(Cc1cccs1)CC(O)COCc1ccco1 (configuration not stated) | -14.6% | 1.3 | 0.6% | 2.7 | 11.5% | /
CCC(C)(C)n1nnnc1C(c1cc2cc(OC)c(OC)cc2[nH]c1=O)N1CCc2ccccc21 (configuration not stated) | 1.04µM* | 17.3 | 14.1µM* | 16.7 | ? | ?
C=CCn1c(/N=C/c2ccc(OC)cc2)nc2ccccc21 | 11.2% | 1.3 | -2.8% | -2.3 | -13.0% | /
O=C(NCC1CCCO1)c1cc(S(=O)(=O)N2CCCC2)c(Cl)cc1Cl (configuration not stated) | 4.4% | 9.5 | 0.7% | 13.6 | -3.4% | /
CC(C)(C)NC(=O)NC(=O)CN1CCN(c2cccc(Cl)c2)CC1 | ? | -1.9 | 7.94µM* | 0.6 | ? | -25.8 | Flu PR8 replic=8.33
NNC(=O)c1csc(Cc2c(Cl)sc3ccc(Cl)cc23)n1 | -4.2% | -5.9 | ? | 5.3 | -18.5% | -29.9
Cc1nonc1CC(=O)N1CCCC(C(=O)c2ccc(Cl)cc2)C1 (configuration not stated) | 11.7% | -4.3 | 0.7% | -2.9 | ? | /
